Experimental data as given in PubChem BioAssay (NCATS).
Active and inactive are the calls of the source.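 How the source made its calls: active means compounds whose dose series gives a full or clear partial fitted curve of increased nuclear translocation; inconclusive means weak partial curve or effect only at the top dose; inactive means no dose-dependent translocation response.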

What follows are molecules tested against Glucocorticoid receptor (Homo sapiens) (UniProt P04150) (assay: GR-GFP Redistribution (AID 450)). Settings: U2OS GR-GFP nuclear translocation, laser cytometry, 2 h; series mostly up to 20.6 µM.
Glucocorticoid receptor (Homo sapiens), sequence (P04150 whole entry, looked up): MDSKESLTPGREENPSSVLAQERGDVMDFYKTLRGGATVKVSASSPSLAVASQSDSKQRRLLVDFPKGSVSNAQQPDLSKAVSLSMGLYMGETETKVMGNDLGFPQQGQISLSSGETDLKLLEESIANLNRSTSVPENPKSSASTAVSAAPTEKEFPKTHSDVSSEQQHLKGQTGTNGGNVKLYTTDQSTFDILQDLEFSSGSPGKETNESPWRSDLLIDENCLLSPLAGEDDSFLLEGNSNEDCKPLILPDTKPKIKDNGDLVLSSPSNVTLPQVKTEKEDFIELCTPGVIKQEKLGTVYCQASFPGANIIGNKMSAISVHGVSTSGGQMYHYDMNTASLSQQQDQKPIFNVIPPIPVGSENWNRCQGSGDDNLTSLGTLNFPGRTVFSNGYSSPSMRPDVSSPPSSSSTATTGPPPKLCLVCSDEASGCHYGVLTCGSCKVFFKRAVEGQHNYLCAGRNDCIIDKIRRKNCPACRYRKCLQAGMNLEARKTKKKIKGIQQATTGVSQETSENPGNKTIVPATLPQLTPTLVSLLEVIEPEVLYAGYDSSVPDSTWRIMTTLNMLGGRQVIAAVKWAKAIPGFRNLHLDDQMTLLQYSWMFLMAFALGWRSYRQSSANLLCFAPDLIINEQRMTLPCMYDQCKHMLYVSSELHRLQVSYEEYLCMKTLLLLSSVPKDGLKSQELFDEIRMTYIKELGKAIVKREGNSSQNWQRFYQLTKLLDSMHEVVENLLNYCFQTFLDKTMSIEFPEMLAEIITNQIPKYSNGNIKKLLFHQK
Potency means the concentration at half of the fitted maximal effect.

Which Potency does the source give for Cn1c(OCc2ccco2)nc2c1c(=O)n(Cc1ccc(Cl)c(Cl)c1)c(=O)n2C here?
The Potency was > 20.6 µM (inactive).

For Cc1cccc(C)c1OCC(O)CNS(=O)(=O)c1ccccc1C(=O)N1CCCCC1 (stereo not given), which Potency is on record?
Its Potency is > 20.6 µM (inactive).

Which Potency does the source give for Cc1nc(N2CCN(C(=O)c3ccc(Cl)cc3)CC2)c(C#N)c2c1COC(C)(C)C2 here?
Its Potency is > 20.6 µM (inactive).

C(=N\n1cnnc1)/c1ccccn1 was tested. Which Potency did it give?
Its Potency is > 20.6 µM (inactive).

With Cc1nn2cnc3sc4c(c3c2nc1=O)CCCC4 as the molecule, how does the Potency read?
Its Potency is > 20.6 µM (inactive).

For Cc1c(CCC#N)c(N2CCN(C3CCCCC3)CC2)n2c(nc3ccccc32)c1C#N, which Potency is on record?
The Potency was > 20.6 µM (inactive).

How did the Potency turn out when CC(C)(C)c1ccc(C(=O)C=[N+]=[N-])cc1 was run?
The Potency was > 20.6 µM (inactive).

With CCCCNC(=O)C(C#N)c1nc2ccccc2nc1N1CCN(Cc2ccc3c(c2)OCO3)CC1 (stereo not given) as the molecule, how does the Potency read?
The Potency was > 20.6 µM (inactive).

How did the Potency turn out when CC(C)C(=O)N1CCN(c2nc(-c3ccccc3)c3c(c2C#N)CC(C)(C)OC3)CC1 was run?
Its Potency is > 20.6 µM (inactive).

COc1ccc2c(c1OC)C(=O)N1c3ccccc3C(=O)N(c3ccccc3F)C21 (stereo not given) was tested. Which Potency did it give?
The Potency was > 20.6 µM (inactive).

How did the Potency turn out when CCCc1nc(N2CCCC2)c(C#N)c2c1CCCC2 was run?
The Potency was > 20.6 µM (inactive).

With C=C(C)CSc1nnc2n(C)c(=O)c3c4c(sc3n12)CCC4 as the molecule, how does the Potency read?
Its Potency is > 20.6 µM (inactive).

Which Potency does the source give for CCc1c(C)c2cc(Cl)c(O)c(CN3CCCCC3)c2oc1=O here?
Its Potency is > 20.6 µM (inactive).

How did the Potency turn out when COc1cc(/C=N/O)ccc1OCc1ccc(C(=O)O)cc1 was run?
Its Potency is > 20.6 µM (inactive).

How did the Potency turn out when CCCCCNC(=O)C(C#N)c1nc2ccccc2nc1N1CC(C)OC(C)C1 (stereo not given) was run?
The Potency was > 20.6 µM (inactive).

How did the Potency turn out when CC(C)c1nc(NCC2CCCO2)c(C#N)c2c1COC(C)(C)C2 (stereo not given) was run?
Its Potency is > 20.6 µM (inactive).

Which Potency does the source give for CC1CCN(c2[nH]c(=S)c(C#N)c3c2CCCC3)CC1 here?
Its Potency is > 20.6 µM (inactive).

With C=CCn1c(=O)c(C(=O)NCCN(CC)CC)c(O)c2ccccc21 as the molecule, how does the Potency read?
The Potency was > 20.6 µM (inactive).

How did the Potency turn out when CCOC(=O)c1ccc(N=CC2=C(O)CC(c3ccco3)CC2=O)cc1 (stereo not given) was run?
The Potency was > 20.6 µM (inactive).

Which Potency does the source give for O=C(c1cccs1)N1CCC(N2CCN(c3ccccc3)CC2)CC1 here?
The Potency was > 20.6 µM (inactive).

Cc1ccc(OCC(=O)N2CCC(N3CCCCCC3)CC2)cc1 was tested. Which Potency did it give?
Its Potency is > 20.6 µM (inactive).

How did the Potency turn out when COC(=O)CC1=C(C(=O)OC)C(c2ccc3c(c2Cl)OCO3)C(C#N)=C(N)O1 (stereo not given) was run?
Its Potency is > 20.6 µM (inactive).

Cc1ccc(CNc2oc(COc3ccccc3Cl)nc2C#N)cc1 was tested. Which Potency did it give?
The Potency was > 20.6 µM (inactive).

Which Potency does the source give for N#Cc1nc(COc2ccc(Br)cc2)oc1N1CCN(Cc2ccccc2)CC1 here?
The Potency was > 20.6 µM (inactive).

With COc1ccc(/C=N/n2cncn2)cc1CSc1ccccn1 as the molecule, how does the Potency read?
Its Potency is > 20.6 µM (inactive).
